According to PubChem BioAssay (NCATS):
Records with an inconclusive call do not appear. Calls of active or inactive are those of the source. Unless noted, the call rests on the fitted dose curve; in most records, active means well fitted curve in the direction sought with a large enough effect; inconclusive means small, poorly fitted or top-dose-only effect, or another doubt; inactive means no such curve, though single readings can be large; an effect the other way counts as inactive or inconclusive.

What was measured:
[1] = qHTS to identify inhibitors of the type 1 interferon - major histocompatibility complex class I in skeletal muscle: primary screen against the NCATS LOPAC collection (AID 1347405); details: iHSKM muscle cells, IFN-b-induced MHC-I HiBiT luminescence, 24 h; series mostly up to 45.9 µM;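 further: human myoblasts with HiBiT tag on endogenous HLA-B stimulated by IFN-beta; lytic HiBiT luminescence reporting HLA-B protein level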
How it was run: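 First, engineered myoblasts carrying HLA-B-HiBiT were seeded in medium lacking dexamethasone with 4 ng/ml IFN-beta. After 1 hr, compounds were pinned in (top 46 uM final, 7 points). After 24 hrs at 37 C, luminescence was measured following 10 min lysis.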

[2] = qHTS to identify inhibitors of the type 1 interferon - major histocompatibility complex class I in skeletal muscle: primary screen against the NCATS Pharmaceutical Collection (AID 1347407); details: human skeletal muscle cells, IFN-b-induced MHC-I HiBiT luminescence, 24 h; series mostly up to 45.9 µM;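 further: luminescence of HiBiT knocked into endogenous HLA-B as interferon-induced MHC class I level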
How it was run: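 Cells were seeded with 4 ng/ml IFN-beta, incubated 1 h, then dosed with compounds over eight 1:5 steps up to 46 uM final. After 24 h at 37 C, HiBiT lytic reagent was added and luminescence read after 10 min lysis in the dark.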

[3] = target: Protein phosphatase 1D (Homo sapiens) (UniProt O15297); experiment: Rhodamine-PBP qHTS Assay for Modulators of WT P53-Induced Phosphatase 1 (WIP1) (AID 1347425); details: recombinant WIP1, Rhodamine-PBP phosphate fluorescence, real-time; series mostly up to 57.5 µM
Protein phosphatase 1D (Homo sapiens), sequence (O15297 whole entry, looked up): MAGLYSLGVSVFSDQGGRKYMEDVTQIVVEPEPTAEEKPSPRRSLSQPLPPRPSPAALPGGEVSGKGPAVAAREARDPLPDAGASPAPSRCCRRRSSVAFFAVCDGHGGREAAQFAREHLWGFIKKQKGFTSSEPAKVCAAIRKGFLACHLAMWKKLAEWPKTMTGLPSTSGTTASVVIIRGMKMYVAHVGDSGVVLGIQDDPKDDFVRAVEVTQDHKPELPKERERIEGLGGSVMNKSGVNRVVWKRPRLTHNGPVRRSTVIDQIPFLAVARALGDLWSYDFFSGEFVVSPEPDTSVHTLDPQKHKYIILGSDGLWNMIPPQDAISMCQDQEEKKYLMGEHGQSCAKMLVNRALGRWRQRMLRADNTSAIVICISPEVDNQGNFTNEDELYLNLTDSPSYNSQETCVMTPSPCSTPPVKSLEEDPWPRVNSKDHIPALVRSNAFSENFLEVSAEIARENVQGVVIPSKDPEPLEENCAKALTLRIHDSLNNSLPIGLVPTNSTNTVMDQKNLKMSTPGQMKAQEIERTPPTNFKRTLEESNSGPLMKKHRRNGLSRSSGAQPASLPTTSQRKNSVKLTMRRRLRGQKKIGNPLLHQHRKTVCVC
How it was run: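 WIP1 (5 nM final) was preincubated with compound for 1 hour at room temperature. It then dephosphorylated 10 uM VEPPL-pS-QETFS peptide in Tris-HCl pH 7.5 with 30 mM MgCl2. Released Pi was detected by 10 uM Rh-PBP fluorescence (ex 525/em 598 nm) read at 1-min intervals for 11 min, as delta f1 - f0.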

[4] = Validation qHTS assay for inhibitors of Activation Induced Cytidine Deaminase (AID): UDG Counterscreen signal (AID 1347427); details: biochemical UDG counterscreen, fluorescence signal; series mostly up to 115 µM
How it was run: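 Fluorescence at 560 nm excitation, 665 nm emission reports UDG signal after 250 mM NaOH (2x) addition and 30 min. Enzymes (AID 1 uM, UDG 2 U/mL, at 4/3x) preincubated 10 min with compound, then 4 h with 4x 250 nM DJC20/DJC23 substrate at room temperature.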

[5] = target: Single-stranded DNA cytosine deaminase (Homo sapiens) (UniProt Q9GZX7); experiment: Validation qHTS assay for inhibitors of Activation Induced Cytidine Deaminase (AID): AID signal (AID 1347429); details: Recombinant AID, FRET ssDNA deamination with UDG, fluorescence; series mostly up to 115 µM
Single-stranded DNA cytosine deaminase (Homo sapiens), sequence (Q9GZX7 whole entry, looked up): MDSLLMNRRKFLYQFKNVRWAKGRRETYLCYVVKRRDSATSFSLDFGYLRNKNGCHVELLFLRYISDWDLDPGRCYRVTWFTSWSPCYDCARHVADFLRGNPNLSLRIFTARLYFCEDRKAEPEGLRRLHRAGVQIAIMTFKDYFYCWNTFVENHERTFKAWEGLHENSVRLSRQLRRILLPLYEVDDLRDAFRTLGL
How it was run: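 Steps: dispense AID with UDG; pin-transfer compound up to 114 uM final; add DJC20/DJC23 substrate and hold 4 hr at room temperature; add NaOH, hold 30 min; read FRET signal (540/590 nm).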

[6] = Primary qHTS for inhibitors of La Crosse Virus (LACV) - induced cell death in SH-SY5Y cells (AID 1508616); details: SH-SY5Y LACV cytopathicity rescue, ATP luminescence, 6 d; series mostly up to 4.29 µM;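 further: top concentration of the series differs between compounds; higher means more rescue of cells from virus-induced death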
How it was run: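 SH-SY5Y, 6000 cells/well; cpd via pin tool in DMSO; LACV 0.01 MOI; 6 d 37C 5% CO2; ATPLite, 5 min RT; luminescence normalized to ±virus DMSO controls.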

[7] = target: Calcium and integrin-binding protein 1 (Homo sapiens) (UniProt Q99828); experiment: Validation qHTS for Identification of Calcium Integrin Binding protein 1 (CIB1) Competitor (AID 1508618); details: CIB1-GST / FITC-alphaIIb peptide fluorescence polarization; series mostly up to 114 µM
Calcium and integrin-binding protein 1 (Homo sapiens), sequence (Q99828 whole entry, looked up): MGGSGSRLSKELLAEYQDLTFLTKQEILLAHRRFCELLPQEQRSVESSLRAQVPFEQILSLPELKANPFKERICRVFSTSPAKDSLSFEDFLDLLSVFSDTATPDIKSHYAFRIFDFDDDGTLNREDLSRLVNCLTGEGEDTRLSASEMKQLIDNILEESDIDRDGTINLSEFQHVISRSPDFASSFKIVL
How it was run: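 Fluorescence polarization with 1 uM CIB1-GST and 100 nM FITC-alphaIIb peptide in HEPES pH 7.4, NaCl, 5 mM CaCl2, Tween20. Compounds at up to 114 uM final, preincubated with protein 15 min; read after 15 min more at RT.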

[8] = target: Calcium and integrin-binding protein 1 (Homo sapiens) (UniProt Q99828); experiment: Primary qHTS for Identification of Calcium Integrin Binding Protein 1 (CIB1) Competitor (AID 1508620); details: CIB1-GST / FITC-alphaIIb peptide fluorescence polarization; series mostly up to 114 µM;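 further: GST tagged CIB1 binding a fluorescein labelled alphaIIb integrin peptide tracer; top concentration of the series differs between compounds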
How it was run: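 Fluorescence polarization competition: CIB1-GST (1 uM final) preincubated with compound 15 min at room temperature, then FITC-labeled alphaIIb peptide (100 nM final) added for another 15 min. Polarization read at Ex 480/Em 540.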

[9] = qHTS for inhibitors of adenylyl cyclases using a fission yeast platform: a pilot screen against the NCATS LOPAC library (AID 1347410); details: S. pombe CHP2027, fbp1-GFP fluorescence, 18 h; series mostly up to 57.5 µM
How it was run: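 Growth medium went into the plates first, then compounds were pinned (final up to 57 µM), then CHP2027 yeast were added. Plates were incubated overnight (18 h) at 30C in the dark, and GFP was measured by laser scanning cytometry.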

[10] = target: Protein phosphatase 1D (Homo sapiens) (UniProt O15297); experiment: RapidFire Mass Spectrometry qHTS Assay for Modulators of WT P53-Induced Phosphatase 1 (WIP1) (AID 1347424); details: WIP1 dephosphorylation of phosphopeptide, RapidFire MS; series mostly up to 63 µM;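 further: amount of dephosphorylated VEPPL-S-QETFS peptide product formed by WIP1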
How it was run: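 Mass-spectrometric measurement of dephosphorylated peptide after a 5 min room-temperature reaction of 10 nM WIP1 with 2 uM phosphopeptide, following 1 h compound preincubation in 30 mM MgCl2 buffer.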

[11] = Primary qHTS for inhibitors of SARS-S pseudo-typed particle cell entry (AID 1479145; calls by dose curve; further: nearly all actives have a fitted effect of over 45% in size); details: SARS-S pseudotyped particle cell entry, luciferase reporter; series mostly up to 57.1 µM
[12] = Primary qHTS for Huh7 cytotoxicity: counterscreen for inhibitors of MERS-S pseudotyped particle cell entry (AID 1479147; calls by dose curve); details: cell viability read-out; series mostly up to 57.1 µM
[13] = Primary qHTS for inhibitors of MERS-S pseudo-typed particle cell entry (AID 1479149; calls by dose curve; further: nearly all actives have a fitted effect of over 60% in size); details: MERS-S pseudotyped particle entry, luciferase; series mostly up to 57.1 µM
[14] = Primary qHTS for Vero E6 cytotoxicity: counterscreen for inhibitors of SARS-S pseudo-typed particle cell entry (AID 1479150; calls by dose curve); details: cell viability; series mostly up to 57.1 µM
[15] = qHTS to identify inhibitors of the type 1 interferon - major histocompatibility complex class I in skeletal muscle: primary screen against the NCATS Mechanism Interrogation Plate v5.0 (MIPE) Libary (AID 1347411); details: iHSKM cells + IFN-b, HiBiT-tagged MHC-I luminescence, 24 h; series mostly up to 45.8 µM; further: nearly all actives have a fitted effect of over 65% in size
How it was run: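 Seed engineered human myoblasts (HLA-B HiBit) in medium without dexamethasone containing 4 ng/ml IFN-beta; after 1 hr add compound titrations (top 46 uM final). Incubate 24 hrs at 37 C, lyse 10 min with HiBiT reagent, read luminescence.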

[16] = qHTS for inhibitors of Rabies Virus screened against the NCATS CANVASS Library (AID 1347402; calls by dose curve); details: Rabies virus infection cell assay; series mostly up to 45.9 µM
[17] = Confirmatory qHTS for VERO E6 Cytotoxicity Assay: Counterscreen for SARS-CoV-2 CPE Assay (AID 1508605; calls by dose curve; further: nearly all actives have a fitted effect of over 60% in size); details: cell viability luminescence; series mostly up to 20 µM
[18] = Redox Reaction Profiling qHTS: Assay Interference Panel against the NCATS CANVASS Library (AID 1347401); details: resazurin-DTT redox cycling, fluorescence, 15 min; series mostly up to 113 µM
How it was run: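 Quantitative HTS over an 11-point series was run in HEPES pH 7.3 with 50 mM NaCl, 200 uM DTT and 5 uM resazurin. Initial and 15-min resorufin fluorescence readings were taken.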

Measured: Potency

O=c1[nH]oc2c1CCNC2
inactive: [1] | [2] | [3] | [4] | [5] | [6] | [7] | [8]

COc1ccc2c(c1OC)C(=O)O[C@H]2[C@@H]1c2cc3c(cc2CCN1C)OCO3
not listed: [15] | [16] | [17] | [18]
inactive: all other assays above

C=C(C)[C@H]1CN[C@H](C(=O)O)[C@H]1CC(=O)O
not listed: [15] | [16] | [17] | [18]
inactive: all other assays above

C=CCC1(C(C)CC)C(=O)NC(=O)NC1=O (configuration not stated)
inactive: [2] | [10] | [3] | [11] | [12] | [13] | [14] | [6] | [8]

CC(C)N(CCC(C(N)=O)(c1ccccc1)c1ccccn1)C(C)C (configuration not stated)
not listed: [3] | [10] | [11] | [15] | [16] | [17] | [18]
inactive: all other assays above

CC(NC(C)(C)C)C(=O)c1cccc(Cl)c1 (configuration not stated)
not listed: [16] | [17] | [18]
inactive: all other assays above

C[C@]12CC[C@H]3[C@@H](CCC4=CC(=O)CC[C@@H]43)[C@@H]1CC[C@@H]2OC(=O)CCC1CCCCC1
inactive: [2] | [10] | [3] | [11] | [12] | [13] | [14] | [6] | [8]

COP(=S)(OC)Oc1ccc(SC)c(C)c1
inactive: [2] | [10] | [3] | [11] | [12] | [13] | [14] | [6] | [8]

Clc1ccc(C(c2ccc(Cl)cc2)C(Cl)(Cl)Cl)cc1
inactive: [2] | [10] | [3] | [11] | [12] | [13] | [14] | [6] | [8]

COC(=O)[C@@H]1[C@H]2C[C@H]3c4[nH]c5ccccc5c4CCN3C[C@@H]2CC[C@@H]1O
inactive: [16] | [11] | [12] | [13] | [14]

O=[N+]([O-])O[C@H]1CO[C@H]2[C@@H]1OC[C@H]2O[N+](=O)[O-]
inactive: [2] | [10] | [3] | [11] | [12] | [13] | [14] | [6] | [8]

CN1C(=O)COc2c(C(=O)NC3CN4CCC3CC4)cc(Cl)cc21 (configuration not stated)
inactive: [2] | [15] | [10] | [3] | [6] | [8]

NC(=O)c1cc([N+](=O)[O-])cc([N+](=O)[O-])c1
inactive: [2] | [10] | [3] | [11] | [12] | [13] | [14] | [6] | [8]

CCCCC/C=C\C/C=C\C/C=C\C/C=C\CCCC(=O)NCC(=O)O
inactive: [2] | [10] | [3] | [4] | [6] | [8]

O=C(O)c1cc(O)c(O)c(O)c1
inactive: [16] | [11] | [12] | [13] | [14]

C[C@@H]1O[C@@H](OC[C@H]2O[C@@H](Oc3c(-c4ccc(O)c(O)c4)oc4cc(O)cc(O)c4c3=O)[C@H](O)[C@@H](O)[C@@H]2O)[C@H](O)[C@H](O)[C@H]1O
inactive: [16] | [11] | [12] | [13] | [14]

CN1CCC[C@@H]1c1cccnc1
inactive: [16] | [11] | [12] | [13] | [14]

CC(C)(C)NCC(O)c1ccccc1Cl (configuration not stated)
not listed: [10] | [15] | [16] | [17] | [18]
inactive: all other assays above

O=C(O)CCCc1ccc(N(CCCl)CCCl)cc1
inactive: [2] | [15] | [3] | [4] | [5] | [12] | [13] | [14] | [6] | [8]

O=C(CCCN1CCC2(CC1)C(=O)NCN2c1ccccc1)c1ccc(F)cc1
not listed: [6] | [12] | [13] | [14] | [15] | [16] | [18]
inactive: all other assays above

Cc1ncsc1CCCl
not listed: [15] | [16] | [17] | [18]
inactive: all other assays above

NCCc1ccc(O)cc1
not listed: [11] | [12] | [13] | [14] | [15] | [16] | [17]
inactive: all other assays above
